Screens deposited in PubChem BioAssay by SRMLSC.
Rows were chosen to be rich in hits. Some 6.3% of all compounds tested hit in one or more screens of this group.
Spn DPM-DC inh = S. pneumoniae DPM-DC inhibition; purified DPM-DC, PK/LDH coupled NADH fluorescence; calls only at 10 µM; 65,000 compounds, 0.49% hits; AID 556;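 active = the 320 compounds with the highest percent inhibition in the single-dose primary screen, excluding strongly autofluorescent ones, cut at about 32% in these data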;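 also: kinetic rate of NADH fluorescence loss reporting ADP formed by the decarboxylase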
Spn MK inh = blocks S. pneumoniae mevalonate kinase | purified MK, PK/LDH-coupled NADH absorbance 340 nm | inhibition, % at 10 µM | 65,000 compounds, 0.48% hits | AID 555;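 active = ranked among the strongest by inhibition in the single 10 µM screen, a fixed top-ranked set picked for dose follow-up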
Autofluor 339 = intrinsic fluorescence of library compounds, ex339/em460 – biochemical, MLSMR library, data from DPM-DC assay, artefact control, profiling panel. AID 709. fluorescence fold increase at 10 µM. compound autofluorescence, ex339/em460 nm, NADH buffer; hits give high values; 1 = no-compound wells, NADH background. 65,000 compounds, 5.5% hits;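 active = at 10 µM, mean starting fluorescence two-fold or more over control wells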;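 also: signal is the first read of a kinetic run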
Spn PMK inh = blocks S. pneumoniae phosphomevalonate kinase | inhibition, % at 10 µM | 65,000 compounds, 0.49% hits | purified PMK, PK/LDH-coupled NADH absorbance 340 nm;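 active = top-ranked compounds by inhibition in the single 10 µM screen, taking a fixed number of the strongest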
A340 absorber = compounds absorbing at 340 nm; 65,000 tested, under 10 active; AID 708; fold change at 10 µM; compound absorbance at 340 nm, fold over control;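 active = at 10 µM dose, initial 340 nm absorbance at least 2 fold that of control wells; inactive = change under 2 fold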;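 also: initial absorbance extrapolated from kinetic A340 decline of NADH oxidation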
NADH enzymes = blocks coupling enzymes of NAD/NADH assays | IC50, µM (doses to about 10 µM) | 65,000 compounds, 0.02% hits | AID 774 | coupled PK/LDH NADH assays, four targets;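 active = single-dose screening hits from any of four coupled enzyme assays that gave an IC50 when retested across doses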;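 also: the DPM-DC format reads NADH fluorescence rather than 340 nm absorbance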
Hits are given with their value; n = inactive; x = no result shown; + = active, no number.

SMILES	Spn DPM-DC inh	Spn MK inh	Autofluor 339	Spn PMK inh	A340 absorber	NADH enzymes
COC(=O)Nc1ccc(S(=O)(=O)N2c3ccccc3CCC2C)cc1 (stereo not given)	n	n	n	n	n	n
O=C(CCn1c(=O)oc2ccccc21)NCCN1CCOCC1	n	n	n	n	n	n
COc1cccc2[nH]c3c(N4CCC(C)CC4)ncnc3c12	x	n	3.7	n	n	n
COC(=O)CSc1ncc(C#N)c(N)n1	n	n	n	n	n	n
CCn1cc(C(=O)Nc2nncs2)c(=O)c2cc(F)c(N3CCN(C(=O)c4ccco4)CC3)cc21	n	n	2.35	n	n	n
CC(=O)N1CCC2(CC1)CC(=O)c1cc(OCC(=O)NCc3ccco3)ccc1O2	x	n	3.39	n	n	n
O=C1CC(c2ccc(Cl)c(Cl)c2)CC(O)=C1C=NCCN1CCNCC1 (stereo not given)	n	n	n	n	n	n
CN(C)/C=N/c1cnc(C(=O)c2ccc(Cl)cc2)n1C	n	n	n	n	n	n
Cc1cc2n(n1)C(c1ccccc1)Nc1ccccc1-2 (stereo not given)	n	n	2.01	n	n	n
COC(=O)C1=CN(CCCN2CCCC2=O)C=C(C(=O)OC)C1c1cccs1	x	n	4.82	n	n	n
Cc1cc(C)c(N2C(=NC(=O)CCCC(=O)O)SC3CS(=O)(=O)CC32)c(C)c1 (stereo not given)	n	n	n	n	n	n
O=C(Nc1ccc2c(c1)OCCO2)c1ccc(NC(=O)C2CCCO2)cc1 (stereo not given)	n	n	n	n	n	n
CC1(C)CC(=O)c2cc(OCC(=O)NCCCN3CCN(c4ccc(F)cc4)CC3)ccc2O1	n	n	3.6	n	n	n
Cc1cc(NC(=O)c2ccccc2-c2ccccc2C(=O)O)no1	n	n	n	n	n	n
CCCCCn1c(SCC#N)nc2cc(C(=O)NCC3CCCO3)ccc2c1=O (stereo not given)	+	n	n	n	n	n
CC(C)c1ncc(C(O)c2cccc3ccccc23)n1C (stereo not given)	n	n	n	n	n	n
COc1ccc(OC)c2c1CC(C)(C)NC2=O	x	n	2.1	n	n	n
CCN1c2ccccc2-c2nc3ccccc3n2C1c1cccnc1 (stereo not given)	x	n	3.8	n	n	n
CCCc1cc(=O)oc2cc(C)c3c(C)coc3c12	x	n	2.14	n	n	n
CN(CC(=O)N1CC=C(c2ccccc2)CC1)S(=O)(=O)c1cnc[nH]1	n	n	n	n	n	n
CC1Cc2cc(C3(O)C(=O)c4ccccc4C3=O)ccc2N1 (stereo not given)	n	n	n	n	n	n
O=S(=O)(CCOc1ccccc1)c1nc2ccccc2[nH]1	n	n	n	n	n	n
CC1CCC(NC(=O)C2CCN(C(=O)NC3CCCCC3)CC2)CC1 (stereo not given)	n	n	n	n	n	n
Cc1ccc2cc(CN(CCO)Cc3nnnn3Cc3ccc(F)cc3)c(=O)[nH]c2c1	n	n	n	n	n	n
COc1cc(C(=O)N2CCN(Cc3ccccc3C(F)(F)F)CC2)cc(OC)c1OC	n	45	n	n	n	n
SMILES	Spn DPM-DC inh	Spn MK inh	Autofluor 339	Spn PMK inh	A340 absorber	NADH enzymes
Cc1ccc(S(=O)(=O)c2c(N)n(Cc3ccco3)c3nc4ccccc4nc23)cc1	x	n	2.24	n	n	n
CC(C)C(c1nnnn1C(C)(C)C)N1CCN(c2cccc(Cl)c2)CC1 (stereo not given)	n	n	n	n	n	n
CCOC(=O)N1CCN(c2c(-c3ccccc3)c3cc(Cl)ccc3[nH]c2=O)CC1	n	n	2.5	n	n	n
O=C1NC2(CCCCC2)Oc2ccccc21	n	n	n	n	n	n
CCCCN(C)C(=O)CCCCn1c(=O)[nH]c2cc(OCC)c(OCC)cc2c1=O	n	n	2.2	n	n	n
Cc1ccc(OCc2nc(C#N)c(N3CCN(Cc4ccccc4)CC3)o2)cc1	n	n	n	n	n	n
O=C(NCC(c1cccnc1)N1CCN(c2ccc(F)cc2)CC1)c1ccc(F)cc1 (stereo not given)	n	n	n	n	n	n
CCOC(=O)c1oc2ccc3c(c2c1C)C(=O)CC1(CCN(C(=O)OCC)CC1)O3	n	n	n	n	n	n
N#CCSc1nc2scc(-c3cccs3)c2c(=O)n1CCc1ccccc1	n	n	n	n	n	n
N#Cc1nc(-c2ccco2)oc1N1CCN(c2ccccc2)CC1	n	n	n	n	n	n
COC(=O)c1ccccc1NC(=O)c1ccc(-c2ccccc2F)o1	x	n	2.21	n	n	n
C=CCn1c(SCc2nc3ccccc3c(=O)[nH]2)nnc1-c1cc2cc(Cl)ccc2o1	n	n	2.1	n	n	n
Cc1cc(NC(=O)c2cccc(C(=O)Nc3cc(C)on3)n2)no1	n	n	n	n	n	n
Cc1noc(C)c1CSc1nnc(-c2ccncc2)n1-c1cccc(Cl)c1C	n	n	n	25	n	n
Cc1cc(N2CCN(C(=O)c3ccco3)CC2)n2ncc(-c3ccccc3)c2n1	n	n	n	n	n	n
CC(c1ccccc1)C(CC(=O)O)C(=O)NC1CCCCC1 (stereo not given)	n	n	n	27	n	n
Cc1ccc(-c2cc3nc(C)cc(NCc4ccco4)n3n2)cc1	n	n	3.3	n	n	n
Cc1ccsc1CN1CCN(c2ccccn2)CC1	n	45.0	n	n	n	n
COc1ccc(OC(C)=O)c(C2c3cc(OC)c(OC)cc3CCN2C(C)=O)c1 (stereo not given)	n	n	n	n	n	n
COc1ccc(N(CC(=O)NCc2cccnc2)S(=O)(=O)c2c(C)nn(C)c2C)cc1	n	n	n	n	n	n
CC(C)Cn1c(Br)nc2c1c(=O)n(CCC#N)c(=O)n2C	n	n	n	n	n	n
O=C(Nc1sccc1C(=O)N1CCOCC1)c1cccnc1	n	n	n	n	n	n
CC(C)Nc1oc(-c2cccc3ccccc23)nc1C#N	x	n	3.79	n	n	n
O=C(CN(c1ccc(F)cc1)S(=O)(=O)c1ccc2c(c1)OCCO2)N1CCOCC1	n	n	n	n	n	n
CC(=O)c1cccc(S(=O)(=O)N2CCN(c3nc4cc(C)cc(C)c4cc3C#N)CC2)c1	n	n	2.2	n	n	n
Cc1cc(C)n(CC2CC(=O)N(c3ccc(Cl)c(Cl)c3)C2=O)n1 (stereo not given)	n	n	n	n	n	n
CCOCC(=O)Nc1c(C(=O)Nc2ccccc2OC)oc2ccccc12	x	n	5.1	n	n	n
CCCCC(=O)NCCc1cc2c(OC)ccc(OC)c2[nH]c1=O	n	n	n	n	n	n
Cc1ccc(NC(=O)CS(=O)(=O)c2c[nH]c3ccccc23)c(C)c1	n	n	n	n	n	n
COc1ccc(OC)c(-c2cc(C(=O)Nc3cc(C)n(Cc4ccc(Cl)cc4)n3)no2)c1	n	n	3.8	n	n	n
